Assay outcomes as filed in PubChem BioAssay.
PLK1 PBD block: qHTS for Inhibitors of PLK1-PDB (polo-like kinase 1 - polo-box domain): Primary Screen; Serine/threonine-protein kinase PLK1 (Homo sapiens), P53350; Plk1 PBD binding of FITC phosphopeptide, fluorescence polarization; Potency, µM, for inactives: max response, negative = inhibition, hits mostly inhibitors; hit rate 2.8% among 360,000; AID 720504, 2013; also: potency is read from the fitted curve at half-maximal effect; series mostly up to about 57 µM; % is scaled to controls: 0 for no effect and ±100 for the full control effect; nearly all actives have a fitted effect of over 65% in size
CBFb-RUNX1 inh: qHTS Assay for Compounds Blocking the Interaction Between CBF-beta and RUNX1 for the Treatment of Acute Myeloid Leukemia; Runt-related transcription factor 1 (Homo sapiens) + Core-binding factor subunit beta …; AlphaScreen CBFb-His/RUNX1-biotin binding, biochemical; Potency, µM (doses to about 59.8 µM), inactives show at the highest dose activity, negative = inhibition, actives largely listed as inhibitors; 230,000 tested, under 10 active; AID 1477, 2009; also: % of control where 0% means no effect
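CBF-beta (His) and RUNX1 (biotin), 30 nM each; 20 min preassociation; + compound, 15 min; + beads 50 ng each (Ni, streptavidin), 90 min; RT; AlphaScreen read.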
MBNL1 CUG block: qHTS Assay for Inhibitors of MBNL1-poly(CUG) RNA binding. hit rate 0.036% among 280,000. Potency, µM (top dose mostly 57.5 µM), without a hit: at the top dose activity change, negative = inhibition, usual class: inhibitors. Muscleblind-like protein 1 (Homo sapiens), Q9NR56. TR-FRET MBNL1-His/biotin-(CUG)12 binding, 665/545 ratio; active = well fitted inhibition curve with a large enough effect in the signal ratio, with a control signal flat, not every such curve was filed as active; inconclusive = small, poorly fitted or top-dose-only effect, or effect the other way, or a change in a side signal; inactive = no such curve, though single readings can be large or run the other way; the % refers to the signal ratio; also: potency is read from the fitted curve at half-maximal effect; % is scaled to controls: 0 for no effect and ±100 for the full control effect
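Compound titration spanned 92 nM–58 uM against the MBNL1-His/biotin-(CUG)12 complex. After 60 min at room temperature with 5 nM streptavidin-XL665 and 0.055 ng/ul terbium anti-His, ratiometric 665/545 nm emission (Ex 340 nm) normalized to controls.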
KCNH2 WT inh: qHTS for Inhibitors of KCHN2 3.1: Wildtype qHTS; Voltage-gated inwardly rectifying potassium channel KCNH2 (Homo sapiens), Q12809; U2OS, BacMam KCNH2, thallium flux FluxOr; stronger effect = lower value; activity change, % at 1.84 µM; hit rate 0.37% among 340,000; AID 720551, 2013;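 active = maximum activity change below -70%; inconclusive = maximum activity change between -70% and -50%; inactive = maximum activity change above -50%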; also: % is scaled to controls: 0 for no effect and ±100 for the full control effect
Target sequence (Q12809 whole entry, looked up): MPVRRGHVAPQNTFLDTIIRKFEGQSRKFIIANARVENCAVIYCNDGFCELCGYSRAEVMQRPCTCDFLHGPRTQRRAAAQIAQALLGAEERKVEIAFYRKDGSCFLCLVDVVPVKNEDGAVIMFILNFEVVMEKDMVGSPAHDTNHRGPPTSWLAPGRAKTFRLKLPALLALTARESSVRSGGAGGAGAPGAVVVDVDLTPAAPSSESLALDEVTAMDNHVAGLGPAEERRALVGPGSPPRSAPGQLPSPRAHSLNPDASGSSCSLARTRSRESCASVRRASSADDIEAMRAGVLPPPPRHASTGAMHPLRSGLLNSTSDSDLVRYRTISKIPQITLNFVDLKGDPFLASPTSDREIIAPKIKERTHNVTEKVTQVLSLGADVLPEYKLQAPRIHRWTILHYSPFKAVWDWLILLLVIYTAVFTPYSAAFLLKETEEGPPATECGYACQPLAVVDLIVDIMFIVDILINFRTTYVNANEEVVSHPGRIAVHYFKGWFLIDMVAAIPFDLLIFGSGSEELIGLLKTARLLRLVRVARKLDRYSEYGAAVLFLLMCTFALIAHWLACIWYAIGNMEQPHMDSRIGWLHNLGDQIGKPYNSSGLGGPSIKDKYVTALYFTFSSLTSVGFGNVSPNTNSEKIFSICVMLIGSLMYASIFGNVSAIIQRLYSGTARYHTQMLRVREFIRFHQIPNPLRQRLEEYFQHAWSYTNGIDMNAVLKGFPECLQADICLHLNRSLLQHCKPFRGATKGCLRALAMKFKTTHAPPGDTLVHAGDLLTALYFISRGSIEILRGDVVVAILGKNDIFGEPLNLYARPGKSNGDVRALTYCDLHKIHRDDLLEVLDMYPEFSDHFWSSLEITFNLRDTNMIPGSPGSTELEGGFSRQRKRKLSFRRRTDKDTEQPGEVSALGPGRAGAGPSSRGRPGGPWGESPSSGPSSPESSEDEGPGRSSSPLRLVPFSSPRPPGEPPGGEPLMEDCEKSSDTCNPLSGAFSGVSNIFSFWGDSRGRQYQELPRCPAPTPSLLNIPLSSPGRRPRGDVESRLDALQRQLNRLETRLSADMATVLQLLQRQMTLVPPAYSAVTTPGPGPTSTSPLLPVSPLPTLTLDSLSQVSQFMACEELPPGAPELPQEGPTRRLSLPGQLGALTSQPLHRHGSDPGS
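U2OS cells were transduced with wild-type KCNH2 virus (2.03 x 10^8 / mL) for 4 h at room temperature, then cultured overnight at 37 C. Thallium flux was read with FluxOr dye. Rate constants were normalized to DMSO controls.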
VDR inh: Inhibitors of the vitamin D receptor (VDR): qHTS | Vitamin D3 receptor (Homo sapiens), P11473 | VDR-SRC2-3 peptide fluorescence polarization, 2 h | Potency, µM, for inactives: max response, negative = inhibition, hits mostly inhibitors | hit rate 0.93% among 400,000 | AID 504847, 2011; also: potency is read from the fitted curve at half-maximal effect; % is scaled to controls: 0 for no effect and ±100 for the full control effect
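Signal is fluorescence polarization, reporting how far test compounds block the interaction of VDR with the SRC2-3 coregulator peptide after a 2 h room-temperature incubation.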
KCNH2 3.1 block: qHTS for Inhibitors of KCHN2 3.1: Mutant qHTS | U2OS KCNH2 3.1, thallium flux FluxOr; stronger effect = lower value | hit rate 0.95% among 340,000 | activity change, % (tested at about 1.8 µM);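 active = maximum activity change below -70%; inconclusive = maximum activity change from -70% to -50%; inactive = maximum activity change above -50%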;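 also: thallium influx rate constant from kinetic fluorescence after stimulation buffer; % is scaled to controls: 0 for no effect and ±100 for the full control effect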
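U2OS cells transduced with KCNH2 3.1 mutant virus (1.77 x 10^8 /mL, 4 h), plated overnight at 37 C, loaded 45 min with FluxOr dye plus Red40 quencher. Thallium flux rate constant from kinetic reads after stimulation buffer, normalised to controls.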
Numbers without * were called inactive; ? = inconclusive; . = not tested or not shown; ! = not confirmed by another sample; [ ] = remark or other dose. Sampled rows, rich in hits. Any-hit rate of the full collection: about 3.8%. Unless noted, calls follow the shape of the dose curve; as a rule, active = well fitted curve in the direction sought with a large enough effect; inconclusive = small, poorly fitted or top-dose-only effect, or another doubt; inactive = no such curve, though single readings can be large; an effect the other way counts as inactive or inconclusive.

SMILES	PLK1 PBD block	CBFb-RUNX1 inh	MBNL1 CUG block	KCNH2 WT inh	VDR inh	KCNH2 3.1 block
Oc1ccccc1C(=S)N1CCN(c2cccc(Cl)c2)CC1	11.9µM*	-7.1%	2.9%	-6.9	89.1µM*	-20.2
COc1ccc2c(C)cc(N3CCN(c4ccc(F)cc4)CC3)nc2c1	-7.2%	-0.3%	3.5%	-34.6	-5.9%	-91.3*
O=C(O)CC(c1ccccc1)N1C(=O)c2ccccc2C1=O (stereo unspecified)	0.3%	.	.	-1.0	-28.4%	-75.7*
Cc1ccc(C(=O)OCC(=O)Nc2cccc(Cl)c2C)c(O)c1	-0.6%	-3.4%	-6.9%	32.2	-19.3%	2.2
O=C(Nc1ccnn1C1CCN(CCCc2ccccc2)CC1)c1ccccc1	4.9%	.	?	?	15.2%	-84.7*
COC(=O)c1ccc(OS(=O)(=O)N(C)C)cc1	3.0%	1.2%	-0.6%	-226.5*	-7.4%	-11.1
CCCCn1nc(C(=O)N(C)Cc2nc3ccccc3c(=O)[nH]2)c2ccccc2c1=O	-4.1%	.	.	-42.7	.	-74.7*
Cc1ccc(OCCSc2nc(-c3ccccc3C)nc3cc(=O)[nH]n23)cc1Cl	.	.	.	.	9.2%	.
CN(C(=O)CC(=O)Nc1ccc2nc3n(c(=O)c2c1)CCCCC3)c1ccccc1F	.	.	.	.	-7.7%	.
CCCOc1ccc(NC(=O)CC2C(=O)N(c3ccc(Cl)cc3)C(=O)N2CCc2ccncc2)cc1 (stereo unspecified)	.	.	.	.	14.0%	.
COCC(=O)N1CCC2(CCCN(c3cccc(-c4ccccc4)c3)C2)CC1	.	.	.	.	50.1µM*	.
O=C1CC(c2ccccc2)Sc2ccccc2N1Cc1ccc(F)cc1 (stereo unspecified)	.	.	.	.	-22.8%	.
O=C(CN1C(=O)C2CCCCC2C1=O)Nc1nc(-c2ccccn2)cs1 (stereo unspecified)	23.8µM*	.	0.1%	-0.1	-7.9%	-22.9
Cc1ccc(S(=O)(=O)NN2C(=O)/C(=C/c3ccc(F)cc3)SC2=S)cc1	?	.	5.3%	2.8	-27.4%	-8.1
CCCCCCCCCCCCOCCOCCOCCOCCOCCOCCOCCOCCOCCO	.	16.2%	.	.	-8.9%	.
CN(C(=O)COC(=O)CCc1c[nH]c2ccccc12)C(c1ccccc1)c1ccccc1	-7.5%	-2.7%	-5.5%	-5.5	-15.7%	-80.5*
CCNC(=O)CN(c1ccccc1OC)S(=O)(=O)c1cccs1	-3.5%	-3.3%	-5.6%	5.6	4.9%	0.6
CC(=O)Oc1ccc2c(c1)O/C(=C\c1ccncc1)C2=O	?	4.3%	.	-4.2	-13.5%	23.2
O=[N+]([O-])c1ccccc1SN(Cc1ccccc1)c1ccccn1	11.9µM*	-22.6%	?	10.7	-8.4%	5.3
Cc1ccc(NC(=O)COC(=O)C2CC3C=CC2C3)cc1S(=O)(=O)N1CCCCC1 (stereo unspecified)	21.2µM*	7.3%	-5.2%	7.3	-21.0%	-16.9
COc1ccc2c(c1)C(=O)[C@@H](OC(=O)NS(=O)(=O)c1ccc(F)cc1)[C@H](c1ccc(OC)c(Br)c1)O2	.	4.5%	.	.	-3.1%	.
CC1(OC(=O)c2cnc3ccccc3n2)C(=O)C=C2C=C3CCCN3C=C2C1=O (stereo unspecified)	.	3.3%[13.1 µM]	.	.	.	.
Cc1ccc(NC(=O)c2cc(N3C(=O)C=CC3=O)ccc2Cl)cc1C	5.32µM*	-10.9%	-6.2%	-7.1	35.5µM*	0.1
O=S(=O)(NCC(c1ccco1)N1CCN(c2ccc(F)cc2)CC1)c1cc(F)ccc1F (stereo unspecified)	.	.	.	.	13.6%	.
COc1ccc(CC2(CO)CCN(Cc3cnn(-c4ccccc4)c3)CC2)cc1	-10.9%	3.6%	1.9%	-45.3	-24.2%	-89.2*
CN(CC(=O)Nc1ccc(Cl)cc1F)S(=O)(=O)c1ccc2c(c1)n(C)c(=O)c(=O)n2C	.	.	.	.	-4.2%	.
CCCCN1C(C(=O)c2ccccc2)=C(OC(=O)CC)c2ccccc2S1(=O)=O	.	.	.	.	-29.6%	.
O=C(NCc1ccccc1F)c1ccc(CN2CC(=O)N3CCCCC3C2=O)cc1 (stereo unspecified)	.	.	.	.	8.7%	.
Cc1cccc(CSc2cn(CC(=O)N3CCCC3)c3ccccc23)c1	.	.	.	.	5.7%	.
